Test [1] can be described thus: ATG_TAL_CIS: Attagene CIS-FACTORIAL HepG2 Assay for human TAL Basal Promoter (AID 2282966; active means hit-call score of the fitted dose curve at least 0.9, where 1 is the maximum; inactive means score below 0.9;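 further: background control endpoint measuring basal TAL promoter reporter mRNA not a specific factor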). As to conditions: HepG2 Attagene cis-factorial TAL promoter reporter; actives raise or lower the signal. In short, it runs like this: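 Endogenous transcription-factor activity is sensed in HepG2 cells through transfected cis-promoter reporter constructs. After 24 h dosing, reporter transcripts are quantified by RT-PCR and capillary electrophoresis. Gain or loss of signal is fitted relative to DMSO.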

A short description of test [2]: ATG_VDRE_CIS: Attagene CIS-FACTORIAL HepG2 Assay for human Vitamin D Receptor Element (VDRE) (AID 2282968; active means hit-call score of the fitted dose curve at least 0.9, where 1 is the maximum; inactive means score below 0.9). As to conditions: HepG2 VDRE cis-reporter transcription, actives raise or lower the signal. In outline:
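Compounds were applied for 24 h to HepG2 cells transfected with promoter-regulated reporter units. Total RNA was reverse-transcribed, and reporter amplicons were fluorescently labelled and sized by capillary electrophoresis.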

Test [3] concerns the target Nuclear receptor subfamily 1 group I member 3 (Homo sapiens) (UniProt Q14994). Kind of test: ATG_CAR_TRANS: Attagene TRANS-FACTORIAL HepG2 Assay for human Constitutive Androstane Receptor (CAR) (AID 2282969).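 Further: activators raise reporter mRNA above DMSO so AC50 marks induction.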 The settings on record: HepG2 Attagene TRANS-FACTORIAL CAR reporter. In short, it runs like this:
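Transiently transfected HepG2, multiplex TRANS reporters (CAR-Gal4 chimera driving GAL4-UAS reporter). 24 h dosing. Readout: reporter transcript by RT-PCR + capillary electrophoresis, fluorescence intensity; positive direction vs DMSO.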

Test [4] concerns the target Estrogen receptor (Homo sapiens) (UniProt P03372). Kind of test: ATG_ERa_TRANS: Attagene TRANS-FACTORIAL HepG2 Assay for human Estrogen Receptor alpha (ERa) (AID 2282970). The settings on record: HepG2 Attagene TRANS ERa GAL4 reporter, mRNA. In short, it runs like this:
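Transfected HepG2 cells carrying GAL4-UAS-driven reporter units were dosed for 24 hours. Total RNA was reverse-transcribed, reporter sequences PCR-amplified, FAM-labelled, HpaI-digested and resolved by capillary electrophoresis. Increases over DMSO control defined activity.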

Test [5] addresses Steroid hormone receptor ERR1 (Homo sapiens) (UniProt P11474). Kind of test: ATG_ERRa_TRANS: Attagene TRANS-FACTORIAL HepG2 Assay for human Estrogen-Related Receptor alpha (ERRa) (AID 2282971). The settings on record: HepG2 Attagene TRANS reporter, ERRa transactivation. In outline: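 HepG2 cells were transiently transfected with multiple GAL4-UAS reporter units, then dosed with compound for 24 h. Total RNA was reverse-transcribed, reporter cDNA PCR-amplified and fluorescently labelled, and fragments resolved by capillary electrophoresis; induction was compared with DMSO.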

Test [6] concerns the target X-box-binding protein 1 (Homo sapiens) (UniProt P17861). Put plainly: ATG_Xbp1_CIS: Attagene CIS-FACTORIAL HepG2 Assay for human X-box Binding Protein 1 (XBP1) (AID 2282972; active means hit-call score of the fitted dose curve at least 0.9, where 1 is the maximum; inactive means score below 0.9). As to conditions: HepG2 XBP1 cis-element reporter, Attagene multiplex; actives raise or lower the signal. In short, it runs like this:
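Multiplexed cis-reporter readout in transfected HepG2 liver cells. Exposure lasted 24 hours. Activity in either direction was fitted against DMSO as negative control and baseline.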

Test [7] is described as follows: ATG_M_19_TRANS: Attagene TRANS-FACTORIAL HepG2 Assay for M19 Transcription Factor (Internal Marker) (AID 2282974). The settings on record: HepG2 Attagene TRANS-FACTORIAL M19 internal marker reporter. In outline:
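HepG2 transiently transfected with GAL4-UAS multiplex reporter constructs, exposed 24 h; reporter RNA quantified by RT-PCR, 6-FAM labeling, HpaI digestion and capillary electrophoresis; internal background marker fitted upward versus DMSO.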

Test [8] addresses Estrogen-related receptor gamma (Homo sapiens) (UniProt P62508). Put plainly: ATG_ERRg_TRANS: Attagene TRANS-FACTORIAL HepG2 Assay for human Estrogen-Related Receptor gamma (ERRg) (AID 2282977).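 Further: hits increase reporter signal over DMSO so potencies reflect activators.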 The settings on record: HepG2 Attagene TRANS reporter, ERRg transactivation. In short, it runs like this:
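Induction of reporter transcripts through a chimeric NR-Gal4 protein is quantified in transfected human HepG2 liver cells after 24 h chemical exposure, using RT-PCR with capillary electrophoresis detection and DMSO as baseline.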

Test [9] has as its target Bile acid receptor (Homo sapiens) (UniProt Q96RI1). Kind of test: ATG_FXR_TRANS: Attagene TRANS-FACTORIAL HepG2 Assay for Farnesoid X Receptor (FXR) (AID 2282979).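 Further: hits raise reporter mRNA above DMSO so AC50 marks FXR activation.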 As to conditions: HepG2 Attagene TRANS FXR-GAL4 reporter transcription. In outline:
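Chimeric FXR-GAL4 activity in transiently transfected human HepG2 liver cells is scored as induction of reporter mRNA after 24 h of dosing. Detection uses RT-PCR with fluorescent labelling and capillary electrophoresis, with DMSO serving as baseline.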

Test [10] deals with Oxysterols receptor LXR-alpha (Homo sapiens) (UniProt Q13133). Put plainly: ATG_LXRa_TRANS: Attagene TRANS-FACTORIAL HepG2 Assay for human Liver X Receptor alpha (LXRa) (AID 2282980). As to conditions: HepG2 Attagene TRANS reporter, LXRa transactivation. In short, it runs like this:
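Transient HepG2 transfectants, 24 h dosing, RT-PCR/CE mRNA reporter quantitation; gain-of-signal vs DMSO.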

Test [11] addresses Oxysterols receptor LXR-beta (Homo sapiens) (UniProt P55055). Put plainly: ATG_LXRb_TRANS: Attagene TRANS-FACTORIAL HepG2 Assay for human Liver X Receptor beta (LXRb) (AID 2282981). The settings on record: HepG2 Attagene TRANS GAL4-LXRb reporter, mRNA. In short, it runs like this:
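Multiplexed reporter assay, HepG2, 24 h dosing. Fluorescence of labelled RT-PCR products after capillary electrophoresis gives transcript level; positive fitting direction relative to DMSO.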

Test [12] is described as follows: ATG_M_32_TRANS: Attagene TRANS-FACTORIAL HepG2 Assay for M32 Transcription Factor (Internal Marker) (AID 2282984).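 Further: transcript level of a background control reporter unit measured by RT-PCR and capillary electrophoresis.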 The settings on record: HepG2 Attagene TRANS M32 internal marker reporter. In short, it runs like this: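 Internal-marker readout from a multiplexed transcription reporter panel. HepG2 cells were transfected with GAL4-UAS reporter units, treated 24 hours, and reporter transcript levels determined by fluorescence after RT-PCR and capillary separation.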

The target in test [13] is Transcriptional activator Myb (Homo sapiens) (UniProt P10242). Put plainly: ATG_Myb_CIS: Attagene CIS-FACTORIAL HepG2 Assay for human Myeloblastosis (Myb) Proto-Oncogene Transcription Factor (AID 2282986; active means hit-call score of the fitted dose curve at least 0.9, where 1 is the maximum; inactive means score below 0.9). As to conditions: HepG2 Attagene CIS-FACTORIAL Myb reporter transcription; actives raise or lower the signal. In outline: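 Transiently transfected HepG2 cells carrying a multiplexed cis-promoter reporter set report endogenous Myb activity after 24 h compound exposure. Reporter mRNA is read by RT-PCR with capillary electrophoresis of fluorescent products, fitted bidirectionally against DMSO.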
Sequence of Transcriptional activator Myb (Homo sapiens) (P10242 whole entry, looked up): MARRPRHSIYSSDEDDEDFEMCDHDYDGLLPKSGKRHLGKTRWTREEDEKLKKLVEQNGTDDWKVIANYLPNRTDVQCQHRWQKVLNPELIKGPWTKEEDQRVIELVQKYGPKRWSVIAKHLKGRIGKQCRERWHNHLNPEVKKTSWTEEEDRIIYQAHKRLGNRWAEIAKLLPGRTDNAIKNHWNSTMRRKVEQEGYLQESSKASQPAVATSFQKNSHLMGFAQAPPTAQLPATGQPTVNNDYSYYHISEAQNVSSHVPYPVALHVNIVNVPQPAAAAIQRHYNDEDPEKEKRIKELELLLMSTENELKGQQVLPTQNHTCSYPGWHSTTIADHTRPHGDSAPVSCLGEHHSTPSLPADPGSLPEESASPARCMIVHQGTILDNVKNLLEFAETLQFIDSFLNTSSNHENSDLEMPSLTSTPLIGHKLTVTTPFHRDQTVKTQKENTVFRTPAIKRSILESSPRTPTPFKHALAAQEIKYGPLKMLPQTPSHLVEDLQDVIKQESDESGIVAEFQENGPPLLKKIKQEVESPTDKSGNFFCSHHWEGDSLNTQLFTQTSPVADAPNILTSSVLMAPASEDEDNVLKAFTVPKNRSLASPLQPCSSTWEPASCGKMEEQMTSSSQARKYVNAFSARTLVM

The target of test [14] is Nuclear respiratory factor 1 (Homo sapiens) (UniProt Q16656). Put plainly: ATG_NRF1_CIS: Attagene CIS-FACTORIAL HepG2 Assay for human Nuclear Respiratory Factor 1 (NRF1) Orphan Gene (AID 2282987; active means hit-call score of the fitted dose curve at least 0.9, where 1 is the maximum; inactive means score below 0.9). The settings on record: HepG2 NRF1 cis-element reporter, Attagene multiplex; actives raise or lower the signal. In short, it runs like this: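 HepG2 cells transiently transfected with multiple cis-regulated reporter units, exposed 24 h. Reporter mRNAs measured by RT-PCR, fluorescent labelling, HpaI digestion and capillary electrophoresis; bidirectional fitting against DMSO.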

The target in test [15] is Hepatocyte nuclear factor 4-alpha (Homo sapiens) (UniProt P41235). Put plainly: ATG_HNF4a_TRANS: Attagene TRANS-FACTORIAL HepG2 Assay for human Hepatocyte Nuclear Factor 4 alpha (HNF4a) (AID 2282982). The settings on record: HepG2 HNF4a transactivation reporter, mRNA readout. In outline: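 Endpoint reflects transcriptional activation of a GAL4-UAS reporter by an HNF4a-GAL4 chimera in transfected HepG2 cells, 24 h post-dosing. Fluorescence from RT-PCR products separated by capillary electrophoresis; DMSO baseline.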
Sequence of Hepatocyte nuclear factor 4-alpha (Homo sapiens) (P41235 whole entry, looked up, the tested form may be a part): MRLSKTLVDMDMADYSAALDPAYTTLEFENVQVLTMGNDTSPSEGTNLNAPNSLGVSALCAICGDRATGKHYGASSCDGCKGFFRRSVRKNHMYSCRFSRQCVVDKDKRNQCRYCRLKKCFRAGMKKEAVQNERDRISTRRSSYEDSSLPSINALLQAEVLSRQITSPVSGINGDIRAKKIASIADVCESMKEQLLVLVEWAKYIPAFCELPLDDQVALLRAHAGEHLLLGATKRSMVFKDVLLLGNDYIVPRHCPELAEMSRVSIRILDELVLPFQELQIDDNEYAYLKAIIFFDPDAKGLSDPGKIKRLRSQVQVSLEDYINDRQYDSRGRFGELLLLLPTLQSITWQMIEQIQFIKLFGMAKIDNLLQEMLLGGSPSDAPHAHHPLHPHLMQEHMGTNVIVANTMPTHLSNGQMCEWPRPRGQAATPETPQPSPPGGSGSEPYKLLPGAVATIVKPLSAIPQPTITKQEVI

Test [16] is described as follows: ATG_M_06_TRANS: Attagene TRANS-FACTORIAL HepG2 Assay for M06 Transcription Factor (Internal Marker) (AID 2282983). As to conditions: HepG2 Attagene TRANS M06 internal marker reporter. In short, it runs like this:
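Human liver HepG2 cells bearing transiently transfected chimeric NR-GAL4 reporter units were treated with chemicals for 24 h. Total RNA was reverse-transcribed, reporter sequences amplified and labelled, then quantified by capillary electrophoresis. Activity was fitted upward relative to DMSO.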

The target of test [17] is Nuclear receptor subfamily 4 group A member 2 (Homo sapiens) (UniProt P43354). Put plainly: ATG_NURR1_TRANS: Attagene TRANS-FACTORIAL HepG2 Assay for human Nuclear Receptor Related Protein 1 (NURR1) (AID 2282985). The settings on record: HepG2 Attagene TRANS reporter, mRNA readout. In short, it runs like this:
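Endpoint: reporter mRNA increase relative to DMSO. HepG2 cells transfected with reporter units, treated 24 h; RNA processed by RT-PCR, labelling, HpaI digestion and capillary electrophoresis.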

The nature of test [18]: ATG_GAL4_TRANS: Attagene TRANS-FACTORIAL HepG2 Assay for GAL4 (Internal Marker) (AID 2282976). As to conditions: HepG2 Attagene TRANS GAL4 internal marker reporter. In short, it runs like this: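 Fluorescence from capillary electrophoresis of labelled RT-PCR products quantifies reporter mRNA induction after 24 h dosing of HepG2 cells carrying transfected GAL4-UAS reporter transcription units. Vehicle DMSO serves as baseline.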

Test [19] concerns the target Glucocorticoid receptor (Homo sapiens) (UniProt P04150). Put plainly: ATG_GR_TRANS: Attagene TRANS-FACTORIAL HepG2 Assay for human Glucocorticoid Receptor (GR) (AID 2282978).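 Further: activators score as hits since higher reporter transcript over DMSO is fitted.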 As to conditions: HepG2 Attagene TRANS GR reporter, mRNA transcription. In outline: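 HepG2 cells transiently transfected with GAL4-UAS reporter units and exogenous GR-Gal4 chimera, dosed 24 h. Reporter mRNA by RT-PCR, FAM labeling, HpaI digest and capillary electrophoresis; gain-of-signal fit versus DMSO.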

The AC50 is the concentration at which the activity in the assay is half-maximal.

Results filed as inconclusive are left out. The source made the active and inactive calls. How the source made its calls, unless noted: active means hit-call score of the fitted dose curve at least 0.9, where 1 is the maximum; inconclusive means response in the unintended direction; inactive means score below 0.9.

Sequence of Estrogen receptor (Homo sapiens) (P03372 whole entry, looked up, the tested form may be a part): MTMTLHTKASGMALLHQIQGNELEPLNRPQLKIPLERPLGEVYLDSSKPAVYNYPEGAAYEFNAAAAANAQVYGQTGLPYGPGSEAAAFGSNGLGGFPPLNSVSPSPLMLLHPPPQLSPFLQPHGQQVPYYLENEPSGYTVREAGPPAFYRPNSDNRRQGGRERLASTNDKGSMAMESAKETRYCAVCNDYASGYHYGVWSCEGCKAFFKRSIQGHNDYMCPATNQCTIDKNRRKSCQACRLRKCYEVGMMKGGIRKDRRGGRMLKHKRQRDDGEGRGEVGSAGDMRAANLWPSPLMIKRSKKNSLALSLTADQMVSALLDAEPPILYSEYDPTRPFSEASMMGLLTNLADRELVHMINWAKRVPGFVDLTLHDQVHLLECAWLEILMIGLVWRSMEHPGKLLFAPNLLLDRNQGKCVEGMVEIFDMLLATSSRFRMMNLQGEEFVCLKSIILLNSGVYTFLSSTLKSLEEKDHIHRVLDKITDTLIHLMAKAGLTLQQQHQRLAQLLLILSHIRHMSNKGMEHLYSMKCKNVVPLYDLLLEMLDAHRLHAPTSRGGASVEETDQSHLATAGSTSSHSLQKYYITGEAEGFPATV
Sequence of Estrogen-related receptor gamma (Homo sapiens) (P62508 whole entry, looked up, the tested form may be a part): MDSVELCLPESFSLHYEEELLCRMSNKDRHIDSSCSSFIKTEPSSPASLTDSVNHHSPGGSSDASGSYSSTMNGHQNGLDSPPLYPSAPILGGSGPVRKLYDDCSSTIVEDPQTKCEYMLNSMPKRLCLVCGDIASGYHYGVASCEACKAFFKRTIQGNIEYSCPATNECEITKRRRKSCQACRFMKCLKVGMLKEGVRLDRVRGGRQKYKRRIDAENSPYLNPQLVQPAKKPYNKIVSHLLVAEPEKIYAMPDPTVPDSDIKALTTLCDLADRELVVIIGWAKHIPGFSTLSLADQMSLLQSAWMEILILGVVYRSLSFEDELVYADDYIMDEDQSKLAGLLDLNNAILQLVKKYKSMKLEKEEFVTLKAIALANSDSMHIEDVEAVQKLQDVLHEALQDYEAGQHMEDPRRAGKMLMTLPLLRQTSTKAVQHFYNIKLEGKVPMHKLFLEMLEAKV
Sequence of Oxysterols receptor LXR-beta (Homo sapiens) (P55055 whole entry, looked up, the tested form may be a part): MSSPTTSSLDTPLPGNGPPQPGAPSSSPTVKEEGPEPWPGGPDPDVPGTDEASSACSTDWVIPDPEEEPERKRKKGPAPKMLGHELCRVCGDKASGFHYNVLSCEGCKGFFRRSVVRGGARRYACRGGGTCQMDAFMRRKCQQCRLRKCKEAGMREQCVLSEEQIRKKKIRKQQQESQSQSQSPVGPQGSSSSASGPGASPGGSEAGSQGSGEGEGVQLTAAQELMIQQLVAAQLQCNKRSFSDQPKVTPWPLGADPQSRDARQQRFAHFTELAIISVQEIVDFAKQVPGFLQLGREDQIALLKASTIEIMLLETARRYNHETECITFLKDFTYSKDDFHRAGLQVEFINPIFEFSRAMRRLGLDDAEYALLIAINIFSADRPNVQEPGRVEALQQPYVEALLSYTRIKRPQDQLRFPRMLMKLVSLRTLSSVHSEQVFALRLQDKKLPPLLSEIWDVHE
Sequence of X-box-binding protein 1 (Homo sapiens) (P17861 whole entry, looked up): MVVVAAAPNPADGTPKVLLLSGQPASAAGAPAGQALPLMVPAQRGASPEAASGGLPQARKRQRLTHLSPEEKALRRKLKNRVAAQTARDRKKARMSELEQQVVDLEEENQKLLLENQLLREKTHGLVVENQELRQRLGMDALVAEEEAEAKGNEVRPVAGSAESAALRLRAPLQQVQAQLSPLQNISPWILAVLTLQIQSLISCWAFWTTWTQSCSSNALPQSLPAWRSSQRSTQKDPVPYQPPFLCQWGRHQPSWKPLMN
Sequence of Oxysterols receptor LXR-alpha (Homo sapiens) (Q13133 whole entry, looked up): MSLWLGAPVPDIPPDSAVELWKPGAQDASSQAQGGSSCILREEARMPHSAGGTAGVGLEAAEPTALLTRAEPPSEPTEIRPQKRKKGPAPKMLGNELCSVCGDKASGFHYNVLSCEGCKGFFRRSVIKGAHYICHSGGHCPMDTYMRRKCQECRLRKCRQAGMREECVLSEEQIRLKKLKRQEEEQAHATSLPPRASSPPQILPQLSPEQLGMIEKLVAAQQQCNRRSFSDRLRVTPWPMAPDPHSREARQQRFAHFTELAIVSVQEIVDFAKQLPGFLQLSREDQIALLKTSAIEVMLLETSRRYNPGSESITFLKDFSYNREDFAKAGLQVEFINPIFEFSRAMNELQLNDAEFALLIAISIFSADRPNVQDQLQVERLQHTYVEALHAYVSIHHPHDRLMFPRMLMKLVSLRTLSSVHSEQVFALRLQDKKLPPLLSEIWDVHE
Sequence of Glucocorticoid receptor (Homo sapiens) (P04150 whole entry, looked up, the tested form may be a part): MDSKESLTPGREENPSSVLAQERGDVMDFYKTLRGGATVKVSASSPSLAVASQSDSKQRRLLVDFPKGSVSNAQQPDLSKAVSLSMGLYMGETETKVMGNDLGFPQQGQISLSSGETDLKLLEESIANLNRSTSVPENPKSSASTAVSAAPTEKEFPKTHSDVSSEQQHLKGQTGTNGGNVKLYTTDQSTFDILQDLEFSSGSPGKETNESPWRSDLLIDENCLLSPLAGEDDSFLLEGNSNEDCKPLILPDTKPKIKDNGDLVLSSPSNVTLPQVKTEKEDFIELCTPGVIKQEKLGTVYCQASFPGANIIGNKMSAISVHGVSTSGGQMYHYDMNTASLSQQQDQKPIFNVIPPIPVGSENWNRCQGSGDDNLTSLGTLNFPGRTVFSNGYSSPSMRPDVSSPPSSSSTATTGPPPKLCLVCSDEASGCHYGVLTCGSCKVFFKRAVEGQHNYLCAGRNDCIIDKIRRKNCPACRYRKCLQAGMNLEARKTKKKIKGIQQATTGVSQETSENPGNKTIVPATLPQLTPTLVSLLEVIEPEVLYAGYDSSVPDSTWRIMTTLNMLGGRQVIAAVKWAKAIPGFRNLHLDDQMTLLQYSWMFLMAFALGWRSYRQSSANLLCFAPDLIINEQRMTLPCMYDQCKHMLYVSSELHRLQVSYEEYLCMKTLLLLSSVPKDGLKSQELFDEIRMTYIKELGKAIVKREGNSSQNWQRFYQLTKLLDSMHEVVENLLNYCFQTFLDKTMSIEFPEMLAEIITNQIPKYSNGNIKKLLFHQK
Sequence of Nuclear receptor subfamily 1 group I member 3 (Homo sapiens) (Q14994 whole entry, looked up, the tested form may be a part): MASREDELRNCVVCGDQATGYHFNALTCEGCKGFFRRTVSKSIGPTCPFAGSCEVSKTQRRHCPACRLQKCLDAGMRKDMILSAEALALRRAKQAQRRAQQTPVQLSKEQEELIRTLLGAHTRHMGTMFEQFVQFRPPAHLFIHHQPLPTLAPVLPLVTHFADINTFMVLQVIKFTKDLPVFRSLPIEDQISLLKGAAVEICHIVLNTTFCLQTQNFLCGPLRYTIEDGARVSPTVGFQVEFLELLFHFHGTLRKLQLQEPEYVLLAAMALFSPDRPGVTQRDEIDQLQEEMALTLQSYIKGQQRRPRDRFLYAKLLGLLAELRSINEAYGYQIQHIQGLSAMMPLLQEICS
Sequence of Steroid hormone receptor ERR1 (Homo sapiens) (P11474 whole entry, looked up, the tested form may be a part): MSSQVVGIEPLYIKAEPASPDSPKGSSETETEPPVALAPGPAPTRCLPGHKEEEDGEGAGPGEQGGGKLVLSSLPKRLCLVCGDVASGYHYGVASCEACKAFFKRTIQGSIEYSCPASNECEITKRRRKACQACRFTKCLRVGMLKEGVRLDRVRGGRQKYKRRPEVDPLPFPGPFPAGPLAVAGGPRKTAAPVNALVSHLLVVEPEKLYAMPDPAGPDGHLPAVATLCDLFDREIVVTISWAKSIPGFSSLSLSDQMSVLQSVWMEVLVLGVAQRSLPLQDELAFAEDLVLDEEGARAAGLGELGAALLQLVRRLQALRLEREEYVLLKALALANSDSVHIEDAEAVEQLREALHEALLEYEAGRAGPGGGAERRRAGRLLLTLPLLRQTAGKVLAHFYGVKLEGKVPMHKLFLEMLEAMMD

Turning to `CC(C)(C)C(=O)C=Cc1ccc(Cl)cc1`, the half-maximal activity concentration (AC50) in [1] is 100 µM (active); in [2], 26.3 µM (active); in test [3] it was 24.8 µM (active); in [4], 26.1 µM (active); in test [6], 66.4 µM (active); in test [10], 26.1 µM (active). Also, the outcome in test [5], in test [7], in test [8], in test [9], in [11] and in [12] was inactive. The result in [13] and in test [14] was inactive.
As for `CC(C)c1ccc2cc(C(C)C)ccc2c1`, the molecule was classed as inactive in test [1], in test [2], in test [6], in test [11], in test [15] and in test [16]. In addition, the result in [17], in [13] and in test [14] was inactive. For the same molecule, the AC50 in test [4] was 13.7 µM (active).
With `O=C(Nc1ccccc1SSc1ccccc1NC(=O)c1ccccc1)c1ccccc1`, the call in [1], in test [3], in test [4], in test [5], in test [6] and in test [7] was inactive. For the same molecule, the molecule was classed as inactive in [10], in [11], in test [15], in [12], in [17] and in test [14].
For `O=C(O)CCCCCCCCCC(=O)O`, the molecule was called inactive in test [1], in test [2], in test [5], in test [6], in [18] and in test [8]. For the same molecule, the molecule was classed as inactive in test [19], in test [11], in test [15], in test [16], in test [12] and in test [17]. Further, the call in test [13] and in [14] was inactive. The half-maximal activity concentration (AC50) in test [4] is 22.7 µM (active).
Consider `CCCNC(=O)NS(=O)(=O)c1ccc(Cl)cc1`, for which the result in test [1], in [2], in [4], in test [6], in test [7] and in test [18] was inactive. The molecule was called inactive in test [10], in test [16], in test [12], in test [13] and in test [14].
For the molecule `COc1cc(C)ccc1C(C)C`, the molecule was called inactive in [1], in [2], in test [4], in [7], in test [18] and in test [8]. Also, the molecule was classed as inactive in [10], in test [15], in test [16], in test [12] and in test [14].
Regarding `CC(=O)Nc1nnc(S(N)(=O)=O)s1`, the molecule was classed as inactive in test [1], in test [3], in test [4], in test [6], in test [18] and in test [11]. The molecule was classed as inactive in test [16], in test [12], in test [13] and in test [14].
Regarding `O=c1cc(-c2ccccc2)oc2ccccc12`, the molecule was classed as inactive in test [1], in test [3], in test [7], in test [19], in [10] and in test [11]. The outcome in test [15], in test [16], in test [17], in [13] and in test [14] was inactive. For the same molecule, the results for the concentration at half-maximal activity (AC50) in test [2], in test [4] and in [6] were 30.5 µM (active), 4.97 µM (active) and 82.8 µM (active), respectively.
Consider `c1ccc2c(c1)ccc1ncccc12`, for which the result in test [1], in test [5], in [6], in [7], in test [8] and in test [19] was inactive. Further, the molecule was called inactive in [15], in test [16], in test [17], in [13] and in test [14].

For the origin of these results see PubChem BioAssay (EPA / NIEHS).
